In the supplement of paper PMC3334620:
Over roughly 33,000 sequences, “E-score (-0.5 to 0.5)” has its median near -0.035; the highest 2% begin near 0.34. This excerpt belongs to a sample that is enriched for the highest values.

Biological target: T1, Mot3 (UniProt P54785)
T1 sequence: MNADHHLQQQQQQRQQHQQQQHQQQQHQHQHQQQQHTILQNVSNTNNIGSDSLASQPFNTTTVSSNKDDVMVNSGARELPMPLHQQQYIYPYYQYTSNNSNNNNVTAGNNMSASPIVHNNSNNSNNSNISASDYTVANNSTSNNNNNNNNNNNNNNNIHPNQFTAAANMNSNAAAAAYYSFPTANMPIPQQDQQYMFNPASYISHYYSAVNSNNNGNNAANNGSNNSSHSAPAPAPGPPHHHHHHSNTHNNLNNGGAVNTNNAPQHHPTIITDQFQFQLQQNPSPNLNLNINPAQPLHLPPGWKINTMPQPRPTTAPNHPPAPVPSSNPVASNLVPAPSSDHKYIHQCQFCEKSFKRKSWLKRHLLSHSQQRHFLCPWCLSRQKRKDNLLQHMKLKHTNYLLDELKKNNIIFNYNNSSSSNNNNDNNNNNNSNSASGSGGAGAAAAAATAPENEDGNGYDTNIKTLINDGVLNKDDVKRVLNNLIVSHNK
Test: PBM E-score (8-mer binding enrichment) (E-score (-0.5 to 0.5)); higher = stronger / more preferred TF binding
Conditions: protein concentration: 200 nM; construct: GST-full length
Protocol: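 Universal 'all 10-mer' protein binding microarrays (Agilent AMADID 015681) probed with GST-tagged S. cerevisiae TFs (full-length or DBD) made by in vitro transcription/translation (PURExpress), about 100-200 nM. Bound TF was detected with fluorescent anti-GST. Each ungapped 8-mer (which stands for itself and its reverse complement) is scored by the PBM enrichment score (E-score), a modified Wilcoxon-Mann-Whitney statistic from -0.5 to +0.5, computed with the Universal PBM Analysis Suite. Scale: above 0.35 generally sequence-specific binding.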

Sequence | PBM E-score
ACGTGTTG | 0.338
CTTGCCTA | 0.488
GCTGTAAA | 0.25
TAGAGAAA | -0.0644
CTGCCTGA | 0.223
TATGTTAA | 0.396
TAGGTATA | -0.0008
CTGAGCCC | -0.191
GGGAAAAC | -0.195
ACTACACG | 0.386
CCGAACAC | -0.0162
AAGTCCGT | -0.0474
GTCATGGA | -0.179
CTCAAGCC | -0.236
CGCGTAAC | 0.225
CGGCATCA | -0.0726
CCTTAACA | 0.315
AATTGCCT | 0.472
AGGCAACA | 0.482
GGCAGGAC | -0.14
AAGCTAGT | -0.004
ACTTTTCC | 0.0601
AAAGGCTC | 0.354
ACTTTACA | 0.313
TCTACCCA | -0.077

Sequence | PBM E-score
ACATGTTA | 0.397
ATGTTTTA | 0.362
GATGGAAC | -0.0944
ATTACAAG | 0.388
ACTCGCCC | -0.179
AAGCCCTG | -0.0744
CTAGGCGA | -0.178
AGGAGTAC | 0.171
GGGAGGCA | 0.364
ATAGGAAC | 0.456
AGGCACAT | 0.49
AAGGTAAA | 0.334
AAAGGAGA | -0.0548
GGGCTAAA | -0.189
AGGTAAAT | 0.318
GAAATACA | 0.328
ACACCTTG | 0.193
ATGGAAAT | 0.0932
CATCGAAG | -0.163
AGAGACGA | -0.246
CCGCAAAC | -0.0792
GGGTAAAA | 0.112
AAGGTATG | 0.0554
ACACCGGA | 0.0203
AGTTAACA | 0.279

Sequence | PBM E-score
CAACAGGA | 0.172
CGTTATAA | 0.15
ACAGCCAT | 0.172
CCAGGGGA | -0.363
CACGTGGC | -0.0488
CGGCCTGC | -0.212
CGCAGGTC | 0.0458
ATTACACA | 0.438
AATAGGCC | -0.0184
GACACGCA | 0.246
ACACTACC | -0.089
GCAAGGCC | -0.0626
GGGAGGTA | 0.0239
GTAGAAGA | -0.00994
TACTTTGA | 0.0853
GCGTGTGA | 0.177
CGTCTGTA | 0.135
GAAGGGTA | 0.0495
GATGTGTA | 0.347
AGCGTGTC | 0.205
ATTGCCAC | -0.0828
ACAAGGCC | 0.0968
CGTGTTCA | 0.273
AGCGCTAG | -0.115
GGTGCCGA | 0.0164

Sequence | PBM E-score
TCGGTCCA | -0.0654
GGCTAATA | -0.151
ATATGTGA | 0.197
AGGGACTG | -0.226
CCTTCAAC | 0.247
GGGCACCC | -0.0287
CTATTACA | 0.378
AGGCATCC | 0.384
GGCATGGA | -0.0411
CATACACA | 0.219
CACAGGGG | 0.118
CAAGGAAC | 0.43
GGGAGGGA | -0.149
TAGGCACA | 0.491
CCCGTGGA | -0.314
CGTGTTGA | 0.395
GTATGGAA | -0.156
TAACACAA | 0.332
ATTCACTA | 0.124
AAATATAC | 0.0863
AAGAACCT | 0.191
AGGGCAAG | 0.13
CAAAGCCC | -0.0136
ATGACCAG | 0.199
CGTGCCGC | -0.111

Sequence | PBM E-score
GACTTGCC | 0.127
GGATGAAC | -0.105
AACGGCGG | -0.117
CCACGGTA | -0.191
CGTTGATA | 0.114
ACTTCCTA | -0.09
CTAAAGGC | 0.35
CAGCGAGG | -0.276
CGATTACA | 0.357
AAAGATGG | -0.0558
AAATGCCC | -0.192
CTGTAAAA | 0.302
AAGCAACG | 0.0783
CACACTCC | -0.178
AATACACC | 0.271
CTCATGTA | 0.359
AAAGGAAG | 0.059
ATGCAATG | -0.0896
AACAGCTC | -0.162
ATATGCGC | 0.0367
AACCAAAT | 0.127
TATACGCA | 0.272
AATAGGTA | 0.38
AAAGGTAG | -0.135
ATTAGCCA | -0.147

Sequence | PBM E-score
ATTATGTA | 0.339
AATGAGGT | -0.0627
TAAAAGCA | -0.123
GGCAGGCA | 0.481
CCCTGGCC | -0.264
CAGGCAAA | 0.481
AAAACATG | 0.351
GTCAGGCA | 0.469
GTGAGAGA | 0.0715
TGGAACAA | 0.136
GAGGAACC | 0.255
GGGTAATA | 0.17
CAGCTCTA | -0.168
AACACGAA | 0.33
AGGCACCA | 0.492
GGTTCCTA | 0.454
AGGTACGC | 0.444
AGATGTAA | 0.272
CCGGCAAG | -0.0693
GTTACATA | 0.333
GCAGGAAC | 0.463
ACCATGTG | 0.0765
GCCGTTAC | -0.13
TACAGTCA | 0.191
CGTAGGTA | 0.285

Sequence | PBM E-score
CAACATAA | 0.289
AAATACCC | -0.0215
ATGAAGTA | -0.0752
AGGCACGG | 0.491
GAGACTCA | -0.251
AGGTACCA | 0.361
AGGGCAAA | -0.0247
GATTACGC | 0.23
ACGTAACG | 0.0865
ACACGATG | 0.199
CTACACAC | 0.333
GATGACGC | 0.0115
AATGTCAA | 0.0969
ATACACAT | 0.3
TAGGTACA | 0.36
ATTAACAC | 0.384
CCACGATC | 0.0336
GACTAAAC | 0.0174
GAACCCTC | -0.176
ATATACGA | 0.14
TACATGCA | 0.361
CAAGGTAA | 0.258
CGCCTCCA | -0.0882
TATGCGAA | -0.0122
AGAATCAC | -0.211
